# Screening results from PubChem.
# Shown are actives, neighbours in structure and some others; about 3.1% of the full set was active somewhere.
# VDR inh = inhibitors of human vitamin D receptor. P11473. actives 0.93% (n = 400,000). Potency, µM, usual class: inhibitors. VDR-SRC2-3 peptide fluorescence polarization, 2 h
#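 Two reagent solutions held at 4 deg C in the dark were dispensed, compounds pinned at 23 nl, and the mixture incubated 2 h at room temperature. Read-out: fluorescence polarization of VDR–SRC2-3 peptide binding.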
# PLK1 PBD inh = blocks phosphopeptide binding to human PLK1 polo-box domain. P53350. Plk1 PBD binding of FITC phosphopeptide, fluorescence polarization. Potency, µM, hits mostly inhibitors. actives 2.8% (n = 360,000); further: series mostly up to about 57 µM; nearly all actives have a fitted effect of over 65% in size
# S-ASM inh = blocks human secretory acid sphingomyelinase | placental ASM, HMU-PC fluorogenic substrate, 60 min | Potency, µM (titrated, usually from 57.5 µM), most hits filed as inhibitors | actives 0.006% (n = 340,000) | AID 504937
#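 HMU-PC0 cleavage (9 uM final) by human placental ASM, 60 min at 37 °C following 10 min compound exposure at RT; stopped at pH 10, fluorescence Ex 386/Em 447 nm.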
# Pin1 inhibitor = blocks the human prolyl isomerase Pin1. Q13526. Pin1 FP peptide displacement, HiFluor488, 10 min. Potency, µM (doses to about 115 µM), actives largely listed as inhibitors. actives 0.009% (n = 390,000). AID 504891; active means well fitted inhibition curve with a large enough effect in the polarisation, with a control signal flat, not every such curve was filed as active; inconclusive means small, poorly fitted or top-dose-only effect, or effect the other way, or a change in a side signal; inactive means no such curve, though single readings can be large or run the other way; the % refers to the polarisation
# TDP1 inh = blocks human tyrosyl-DNA phosphodiesterase 1; actives 0.28% (n = 350,000); AID 485290; recombinant TDP1, AlphaScreen DNA substrate cleavage; Q9NUW8; Potency, µM (highest dose often 130 µM), usual class: inhibitors; further: nearly all actives have a fitted effect of over 40% in size
# Target sequence (Q9NUW8 whole entry, looked up): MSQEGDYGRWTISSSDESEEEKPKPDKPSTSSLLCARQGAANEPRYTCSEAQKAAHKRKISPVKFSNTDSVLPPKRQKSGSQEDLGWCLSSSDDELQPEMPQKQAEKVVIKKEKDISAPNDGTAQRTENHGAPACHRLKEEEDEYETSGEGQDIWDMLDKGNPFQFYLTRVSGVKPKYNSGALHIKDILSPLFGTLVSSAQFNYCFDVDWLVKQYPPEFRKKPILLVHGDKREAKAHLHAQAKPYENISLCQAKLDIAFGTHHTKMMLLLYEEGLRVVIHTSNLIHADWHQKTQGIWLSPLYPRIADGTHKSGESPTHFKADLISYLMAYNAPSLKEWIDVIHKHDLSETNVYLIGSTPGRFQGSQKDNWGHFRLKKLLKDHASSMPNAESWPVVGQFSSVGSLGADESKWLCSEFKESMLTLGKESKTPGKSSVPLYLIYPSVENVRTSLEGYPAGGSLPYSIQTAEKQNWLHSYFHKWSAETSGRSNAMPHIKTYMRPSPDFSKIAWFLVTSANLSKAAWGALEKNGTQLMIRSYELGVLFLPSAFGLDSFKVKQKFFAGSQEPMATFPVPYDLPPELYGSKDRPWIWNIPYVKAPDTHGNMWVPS
#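 Recombinant E. coli-expressed Tdp1 (1 nM) preincubated with compound 15 min at RT, then 5'-biotin/3'-phosphotyrosine-FITC DNA substrate (15 nM) added for 5 min. AlphaScreen beads (10 ug/ml) added, 10 min RT; tyrosine-FITC cleavage read as signal loss.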
# Tb PFK inh = blocks T. brucei phosphofructokinase. O15648. T. brucei PFK, ADP-Glo luminescence. Potency, µM (series often up to 57.5 µM), hits mostly inhibitors. actives 0.17% (n = 330,000); further: nearly all actives have a fitted effect of over 60% in size
#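 PFK 1.25 nM, F6P 0.5 mM, ATP 0.1 mM, 0.1 M TEA pH 8.0, 5 mM MgCl2, 0.01% Tween20, 0.1% BSA; 45 min RT. ADP-Glo readout. qHTS titration up to 57 uM; curves fitted, compounds curve-classed.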
# Hits are given with their value; - = inactive; ? = inconclusive; . = no result shown; [ ] = dose if it differs, or a comment. Unless noted, the call rests on the fitted dose curve; in most records, active means well fitted curve in the direction sought with a large enough effect; inconclusive means small, poorly fitted or top-dose-only effect, or another doubt; inactive means no such curve, though single readings can be large; an effect the other way counts as inactive or inconclusive.
SMILES,VDR inh,PLK1 PBD inh,S-ASM inh,Pin1 inhibitor,TDP1 inh,Tb PFK inh
CC(C)(C)c1ccc(C(=O)/C(C#N)=C/c2cccs2)cc1,-,7.52µM,-,-,-,-
COc1ccc(Nc2ncnc3c2cnn3Cc2ccccc2)cc1OC,-,-,-,-,-,-
Cc1cc(NC(=O)CCCC(=O)NCc2ccccc2)no1,-,-,-,-,-,-
O=S(=O)(Nc1nnc(C2CC2)s1)c1ccccc1,-,?,-,-,.,-
O=C(Nc1cnn(Cc2ccc(Cl)cc2)c1)c1ccc([N+](=O)[O-])cc1,-,-,-,-,-,-
Cn1c(=O)c(C(=O)CN2CCc3ccccc32)c(N)n(Cc2ccccc2)c1=O,?,29.9µM,-,-,-,-
Cc1cc(C)cc(-n2c(SCC(=O)Nc3ccccc3F)nc3c(oc4ccccc43)c2=O)c1,-,.,.,?,-,.
COc1cccc(/C=N/N2CCOCC2)c1O,-,-,-,-,-,-
O=C(Oc1ccc(C(=S)N2CCOCC2)cc1Br)c1ccccc1F,?,24µM,-,-,-,-
Cc1ccn(CCC(=O)NC2CCCc3c2cnn3-c2cccc(C)c2C)n1 (stereo unspecified),-,30µM,-,-,-,-
CCCC(=O)Nc1c(C)n[nH]c1C,-,27µM,-,-,-,-
COc1ccc(CCNC(=O)c2cc(Nc3cc(C)cc(C)c3)nc3ccccc23)cc1OC,-,.,.,-,-,.
COc1cc2ncnc(N(C)Cc3csc(C)n3)c2cc1-c1ccc2c(c1)OCO2,.,.,.,-,.,.
CCN(c1ccccc1)S(=O)(=O)c1csc(C(N)=O)c1,-,27µM,-,-,.,-
Cc1ccc(OCC(=O)Nc2ccc3c4c(cccc24)CC3)c(C)c1,-,-,-,-,-,-
O=C1CCCC/C1=C/Nc1ccc2c(c1)OCO2,-,-,-,?,-,-
Cc1ccc(N2C(=O)CS(=O)C(c3ccccc3)C2=O)cc1C (stereo unspecified),?,1.5µM,-,-,-,?
CN(C)C(=O)c1ccc(NC(=O)c2cc(-n3cnnc3)ccc2Cl)cc1,?,16.8µM,-,-,-,-
CC(C)(C)OC(=O)N(c1cccc2cccnc12)S(=O)(=O)c1ccccc1Br,-,.,.,-,-,.
O=c1c(F)cn(C2CCCO2)c(=O)n1Cc1ccc(Cl)cc1 (stereo unspecified),-,27µM,-,-,-,-
COc1ccc(C(=O)C2C(=O)C(=O)N(Cc3ccco3)C2c2cccs2)cc1 (stereo unspecified),?,.,.,-,-,.
CCc1ccc(OCc2nnc(-c3ccccc3Br)o2)cc1,-,30µM,-,-,50µM,-
O=C(N/N=C/c1cn(Cc2cccc(F)c2)c2ccccc12)c1cc(O)cc(O)c1,-,19µM,?,.,0.63µM,?
O=C(O)c1ccc(CN(Cc2ccccc2)S(=O)(=O)c2ccc(Cl)cc2)cc1,?,24µM,-,-,-[0.0935 µM],-
O=c1[nH]c2cc(Cl)c(O)cc2o1,-,.,.,.,-,.
SMILES,VDR inh,PLK1 PBD inh,S-ASM inh,Pin1 inhibitor,TDP1 inh,Tb PFK inh
Cc1cccc(CSCc2ccc(C(=O)O)o2)c1,-,24µM,-,-,.,-
CCc1ccc2[nH]c(=O)c(CN(Cc3ccco3)Cc3nnnn3Cc3ccco3)cc2c1,-,.,.,-,-,.
CNCCCCCCCCSc1nc(C(C)C)ccc1C(=O)c1cccs1,?,.,.,.,-,.
COCC(=O)Nc1nnc(C2CCCCC2)s1,-,-,-,-,-,-
O=[N+]([O-])c1cc(-c2ncccn2)c([N+](=O)[O-])s1,35.5µM,2.67µM,-,-,-,?
CC(=O)n1c2ccccc2c2nc(NC(C)C)sc21,?,27µM,-,-,-,-
CCCNC(=O)CCCCn1c(=S)[nH]c2c([nH]c3ccc(OC)cc32)c1=O,?,21µM,-,-,-,-
O=C1CCc2cc(S(=O)(=O)Nc3ccccn3)ccc2N1,.,.,.,-,-,.
O=[N+]([O-])c1ccc2nc(CCCO)[nH]c2c1,-,-,-,-,-,-
O=C(NCc1nc2ccccc2[nH]1)c1cccc(Cl)c1,-,.,.,-,-,.
NC(=O)C1CCN(c2nc(-c3ccc(-c4ccccc4)cc3)cs2)CC1,.,.,.,-,.,.
Cc1cc(C)c(CN2C(=O)c3ccccc3S(=O)(=O)c3ccc(C(=O)OCC4CCCO4)cc32)c(C)c1 (stereo unspecified),-,.,.,-,-,.
CC(C)(CO)Cc1cc(C(C)(C)C)c(O)c(C(C)(C)C)c1,-,-,-,?,-,-
CS(=O)(=O)Nc1cccc(-c2cc(F)c(S(=O)(=O)N3CCN(S(=O)(=O)c4ccc5c(c4)OCCO5)CC3)cc2F)c1,.,.,.,-,-,.
CC1=C(C#N)C(C)C2=C(CC(C)(C)CC2=O)N1 (stereo unspecified),-,30µM,-,-,-,-
O=C1C=CC(=O)N1c1ccc(O)cc1,25.1µM,16.8µM,-,-,-,-
N#Cc1ccc(C(=O)N(Cc2ccco2)Cc2cccs2)cc1,-,.,.,-,-,.
O=C(Oc1ccc(C(=S)N2CCOCC2)cc1Cl)c1ccccc1F,-,?,-,-,.,-
CC1CC=CC2C1C(=O)N(Cc1ccccc1)C2c1ccc(F)c(-c2ccc(N(C)C)cc2)c1 (stereo unspecified),-,.,.,-,-,.
O=C(NCCSc1ccc(Br)cc1)c1ccccc1,?,26.7µM,-,-,-,-
CC1=N/C(=C/c2ccco2)C(=O)O1,-,-,-,?,5.62µM,-
COc1ccc(-c2ccc3ncnc(NCc4nc(C)cs4)c3c2)cc1OC,.,.,.,-,.,.
COc1cc(/C=C2/SC(=O)NC2=O)ccc1OC(=O)c1ccco1,-,-,-,-,-,-
Cc1nn2c(=O)cc(COC(=O)c3ccccc3NC(=O)C(C)C)nc2s1,-,.,.,-,-,.
